Data taken from the supplement of paper PMC7156485.
± gives the standard deviation of the averaged measurements.

Legend:
Details in all cases: concentration: 10 µM; 24 h
HCC1569 [1] = experiment: cell number relative to DMSO (% of DMSO); higher = more cells (less growth inhibition / toxicity)
Summary of the method: (§1)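 For HCC1569 and TDF cells, compounds at 10 µM were applied for 24 h at 37 °C in triplicate in 384-well plates. Cells were fixed in 3.7% formaldehyde, stained for H1.0 and with DAPI, and imaged at ×10 over six fields per well. The endpoint, H1.0 nuclear intensity or cell number, is shown as percent of the plate control using the median of replicates. Positional effects were smoothed for HCC1569 only.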

TDF [2] = experiment: as above
Summary of the method: as §1

TDF [3] = experiment: H1.0 immunofluorescence intensity relative to DMSO (% of DMSO); higher = stronger H1.0 induction, active = 120 or more
Summary of the method: as §1

HCC1569 [4] = experiment: H1.0 immunofluorescence intensity relative to DMSO (% of DMSO); higher = stronger H1.0 induction, active = 140 or more
Summary of the method: as §1
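For H1.0 immunofluorescence intensity relative to DMSO in this document: TDF is a line of transformed human dermal fibroblasts of mesenchymal origin.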
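For cell number relative to DMSO in this document: TDF denotes transformed human dermal fibroblasts of mesenchymal origin.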

## COC(=O)C(c1ccccc1Cl)N1CCc2sccc2C1 (centres undefined) [Clopidogrel]
HCC1569 [1]
  cell number: 99.8
TDF [2]
  cell number: 79.7
TDF [3]
  H1.0 immunofluorescence intensity: 97.3 (inactive)
HCC1569 [4]
  H1.0 immunofluorescence intensity: 107 (inactive)

## O=c1onc2cnc3ccccc3n12
HCC1569 [1]
  cell number: 101
TDF [2]
  cell number: 97.5
TDF [3]
  H1.0 immunofluorescence intensity: 103 (inactive)
HCC1569 [4]
  H1.0 immunofluorescence intensity: 106 (inactive)

## Cc1cn[nH]c1.Cl [4-Methylpyrazole hydrochloride]
HCC1569 [1]
  cell number: 108
TDF [2]
  cell number: 102
TDF [3]
  H1.0 immunofluorescence intensity: 98.5 (inactive)
HCC1569 [4]
  H1.0 immunofluorescence intensity: 95.4 (inactive)

## CCCCN1CCCCC1C(=O)Nc1c(C)cccc1C (centres undefined) [Bupivacaine]
HCC1569 [1]
  cell number: 97.9
TDF [2]
  cell number: 108
TDF [3]
  H1.0 immunofluorescence intensity: 101 (inactive)
HCC1569 [4]
  H1.0 immunofluorescence intensity: 120 (inactive)

## O=C(NCCO[N+](=O)[O-])c1cccnc1 [Nicorandil]
HCC1569 [1]
  cell number: 102
TDF [2]
  cell number: 96.3
TDF [3]
  H1.0 immunofluorescence intensity: 91.5 (inactive)
HCC1569 [4]
  H1.0 immunofluorescence intensity: 107 (inactive)

## COc1ccccc1N1CCN(CC(O)COc2cccc3ccccc23)CC1.Cl.Cl (centres undefined) [Naftopidil.2HCl]
HCC1569 [1]
  cell number: 97.4
TDF [2]
  cell number: 98.3
TDF [3]
  H1.0 immunofluorescence intensity: 88.6 (inactive)
HCC1569 [4]
  H1.0 immunofluorescence intensity: 103 (inactive)

## S=C([S-])OC1CC2CC1C1CCCC21.[K+] [D-609 potassium]
HCC1569 [1]
  cell number: 100
TDF [2]
  cell number: 104
TDF [3]
  H1.0 immunofluorescence intensity: 95.2 (inactive)
HCC1569 [4]
  H1.0 immunofluorescence intensity: 102 (inactive)

## O=C(CCCN1CCC(O)(c2ccc(Cl)cc2)CC1)c1ccc(F)cc1 [Haloperidol]
HCC1569 [1]
  cell number: 91 ± 7.7
TDF [2]
  cell number: 92.6 ± 3.7
TDF [3]
  H1.0 immunofluorescence intensity: 101 (inactive)
HCC1569 [4]
  H1.0 immunofluorescence intensity: 117 (inactive)

## Cl.O=S(=O)(c1cccc2cnccc12)N1CCCNCC1
HCC1569 [1]
  cell number: 100
TDF [2]
  cell number: 93.8
TDF [3]
  H1.0 immunofluorescence intensity: 92.4 (inactive)
HCC1569 [4]
  H1.0 immunofluorescence intensity: 92.7 (inactive)

## O=c1cc(-c2ccc(O)cc2)oc2cc(OC3OC(CO)C(O)C(O)C3O)cc(O)c12 (centres undefined) [Apigenin-7-glucoside]
HCC1569 [1]
  cell number: 98.2
TDF [2]
  cell number: 99.3
TDF [3]
  H1.0 immunofluorescence intensity: 93.7 (inactive)
HCC1569 [4]
  H1.0 immunofluorescence intensity: 91 (inactive)

## CN(C)CCOc1ccc(-c2nc(=c3ccc4c(c3)CCC=4N=O)c(=C3C=CNC=C3)[nH]2)cc1
HCC1569 [1]
  cell number: 88.6
TDF [2]
  cell number: 49
TDF [3]
  H1.0 immunofluorescence intensity: 117 (inactive)
HCC1569 [4]
  H1.0 immunofluorescence intensity: 132 (inactive)

## CN1CCN(C2=Nc3cc(F)ccc3Cc3ccccc32)CC1 [Fluperlapine]
HCC1569 [1]
  cell number: 104
TDF [2]
  cell number: 102
TDF [3]
  H1.0 immunofluorescence intensity: 100 (inactive)
HCC1569 [4]
  H1.0 immunofluorescence intensity: 118 (inactive)

## CCCCCCCCCCCCCCCCCCCC(=O)O [Eicosanoic acid]
HCC1569 [1]
  cell number: 99.8
TDF [2]
  cell number: 102
TDF [3]
  H1.0 immunofluorescence intensity: 102 (inactive)
HCC1569 [4]
  H1.0 immunofluorescence intensity: 101 (inactive)

## O.O.O=c1c(O)c(-c2ccc(O)c(O)c2)oc2cc(O)cc(O)c12 [Quercetin dihydrate]
HCC1569 [1]
  cell number: 88.6
TDF [2]
  cell number: 98.7
TDF [3]
  H1.0 immunofluorescence intensity: 90.2 (inactive)
HCC1569 [4]
  H1.0 immunofluorescence intensity: 134 (inactive)

## Cc1cn(C2CC(N=[N+]=[N-])C(CO)O2)c(=O)[nH]c1=O (centres undefined) [3'-Azido-3'-deoxythymidine]
HCC1569 [1]
  cell number: 104.8 ± 0.49
TDF [2]
  cell number: 101 ± 7.6
TDF [3]
  H1.0 immunofluorescence intensity: 96.8 (inactive)
HCC1569 [4]
  H1.0 immunofluorescence intensity: 97.8 (inactive)

## Cl.NCCNC(=O)c1ccc(Cl)cc1 [Ro 16-6491 hydrochloride]
HCC1569 [1]
  cell number: 100
TDF [2]
  cell number: 102
TDF [3]
  H1.0 immunofluorescence intensity: 94.8 (inactive)
HCC1569 [4]
  H1.0 immunofluorescence intensity: 107 (inactive)

## Cl.N=C(N=C(N)N)N1CCOCC1 [Moroxydine.HCl]
HCC1569 [1]
  cell number: 106
TDF [2]
  cell number: 120
TDF [3]
  H1.0 immunofluorescence intensity: 98.7 (inactive)
HCC1569 [4]
  H1.0 immunofluorescence intensity: 88.6 (inactive)

## CC(=O)OC1C(C)OC(Oc2c(-c3ccc(O)cc3)oc3cc(O)cc(O)c3c2=O)C(O)C1OC(C)=O (centres undefined) [RSK Inhibitor, SL0101]
HCC1569 [1]
  cell number: 97.7
TDF [2]
  cell number: 92.8
TDF [3]
  H1.0 immunofluorescence intensity: 102 (inactive)
HCC1569 [4]
  H1.0 immunofluorescence intensity: 107 (inactive)

## OC[C@H]1NC[C@@H](O)[C@@H]1O [1,4-Dideoxy-1,4-imino-D-arabinitol]
HCC1569 [1]
  cell number: 105
TDF [2]
  cell number: 97.9
TDF [3]
  H1.0 immunofluorescence intensity: 88.6 (inactive)
HCC1569 [4]
  H1.0 immunofluorescence intensity: 90.4 (inactive)

## CC(=O)c1ccc(N2CCOCC2)cc1O [DNA-PK Inhibitor III]
HCC1569 [1]
  cell number: 99.1
TDF [2]
  cell number: 93.9
TDF [3]
  H1.0 immunofluorescence intensity: 93.9 (inactive)
HCC1569 [4]
  H1.0 immunofluorescence intensity: 118 (inactive)

## O=C(c1cc2cc(O)ccc2[nH]1)c1cc2cc(O)ccc2[nH]1 [Flt-3 Inhibitor II]
HCC1569 [1]
  cell number: 67.1
TDF [2]
  cell number: 73
TDF [3]
  H1.0 immunofluorescence intensity: 99.9 (inactive)
HCC1569 [4]
  H1.0 immunofluorescence intensity: 195 (active)

## CCCCc1c(-c2ccc(OC)cc2)[nH]c2nccnc12 [Aloisine, RP106]
HCC1569 [1]
  cell number: 94.7
TDF [2]
  cell number: 97.5
TDF [3]
  H1.0 immunofluorescence intensity: 93.2 (inactive)
HCC1569 [4]
  H1.0 immunofluorescence intensity: 110 (inactive)

## Cc1c2c(c(O)c3c(O)cccc13)C(=O)OC2C1C(O)C(=O)C(C(N)=O)=C(O)C1N(C)C (racemic)
HCC1569 [1]
  cell number: 93.9
TDF [2]
  cell number: 93.1
TDF [3]
  H1.0 immunofluorescence intensity: 96.4 (inactive)
HCC1569 [4]
  H1.0 immunofluorescence intensity: 102 (inactive)

## O=C(CCCc1ccc(-c2ccccc2F)cc1)Nc1ccc(O)cc1 [MK2a Inhibitor]
HCC1569 [1]
  cell number: 79
TDF [2]
  cell number: 11.1
TDF [3]
  H1.0 immunofluorescence intensity: 157 (active)
HCC1569 [4]
  H1.0 immunofluorescence intensity: 129 (inactive)

## Cl.Cl.c1cnc(N2CCN(Cc3ccc4c(c3)OCO4)CC2)nc1 [Piribedil.2HCl]
HCC1569 [1]
  cell number: 100
TDF [2]
  cell number: 98.2
TDF [3]
  H1.0 immunofluorescence intensity: 92 (inactive)
HCC1569 [4]
  H1.0 immunofluorescence intensity: 107 (inactive)

## CCc1cc(CCC2(C3CCCC3)CC(O)=C(Cc3nc4nc(C)cc(C)n4n3)C(=O)O2)cc(CC)n1 (centres undefined)
HCC1569 [1]
  cell number: 97.3
TDF [2]
  cell number: 106
TDF [3]
  H1.0 immunofluorescence intensity: 87.6 (inactive)
HCC1569 [4]
  H1.0 immunofluorescence intensity: 104 (inactive)
